# Laboratory results from PubChem BioAssay.
# Activity calls are given as the source filed them.
# Assays:
# [1] = compound effects on differentiated 3T3-L1 adipocyte viability – cell-based, 3T3-L1 adipocytes, calcein-AM fluorescence, 48 h, basal, profiling panel (AID 1163); details: 3T3-L1 adipocytes viability, higher = more signal
# [2] = compound effects on hepatocellular carcinoma cell viability – HepG2, calcein-AM fluorescence, 48 h, basal, profiling panel (AID 1164); details: higher = more signal
# [3] = compound effects on multiple myeloma cell viability – MM1S, calcein-AM fluorescence, 48 h, basal, profiling panel (AID 1165); details: higher = more signal;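 also: viability of MM1S multiple myeloma cells under basal unstimulated conditions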
# [4] = calcein-AM signal in unstimulated myeloma cells – cell-based, calcein-AM fluorescence, 48 h, PK04 Diversity Set, profiling panel (AID 1166); details: RPMI8226 myeloma viability, higher = more signal;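 also: cells grown under basal conditions without added stimulus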
# [5] = JC-1 mitochondrial signal, unstimulated HepG2 cells – cell-based, JC-1 fluorescence, 24 h, 100 nL compound, profiling panel (AID 1167); details: HepG2 mitochondrial potential, higher = more signal
# [6] = JC-1 mitochondrial signal, unstimulated adipocytes – cell-based, JC-1 fluorescence, 3T3-L1 adipocytes, 24 h, 100 nL compound, profiling panel (AID 1168); details: JC-1 mitochondrial fluorescence, higher = more signal, called active from +8 up or from −8 down
# [7] = JC-1 mitochondrial signal, unstimulated myeloma cells – cell-based, JC-1 fluorescence, RPMI8226, 24 h, 100 nL compound, profiling panel (AID 1169); details: JC-1 mitochondrial potential fluorescence, higher = more signal
# [8] = JC-1 mitochondrial signal, unstimulated MM1S myeloma – cell-based, JC-1 fluorescence, 24 h, 100 nL compound, profiling panel (AID 1170); details: MM1S mitochondrial potential, higher = more signal
# [9] = resazurin metabolic signal in A549 cells – cell-based, resazurin fluorescence, 24 h, PK04 Diversity Set, profiling panel (AID 1171); details: A549 viability, higher = more signal, called active from +8 up or from −8 down
# [10] = resazurin metabolic signal in HepG2 cells – cell-based, resazurin fluorescence, 24 h, PK04 Diversity Set, profiling panel (AID 1172); details: HepG2 viability, higher = more signal
# [11] = budding yeast growth changes without added modifier – OD600, strain BY4716, 24 h, basal condition, primary screen (AID 1173); details: S. cerevisiae BY4716 growth, OD600, 24 h; higher = more signal, called active from +8 up or from −8 down
# [12] = viability profiling in MM1S myeloma cells – cell-based, resazurin fluorescence, basal, 24 h, PK04 Diversity Set, profiling panel (AID 1174); details: higher = more signal, called active from +8 up or from −8 down
# [13] = target: Dihydroorotate dehydrogenase (quinone), mitochondrial (Plasmodium falciparum (isolate 3D7)) (UniProt Q08210); test: inhibition of P. falciparum DHODH – biochemical, C-terminal His tag, absorbance 600 nm, primary screen (AID 1175); details: PfDHODH enzyme, DCIP absorbance 600 nm; higher = more signal, called active from +8 up or from −8 down;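 also: recombinant parasite enzyme with a five histidine tag at its C terminus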
# Dihydroorotate dehydrogenase (quinone), mitochondrial (Plasmodium falciparum (isolate 3D7)), sequence (Q08210 whole entry, looked up): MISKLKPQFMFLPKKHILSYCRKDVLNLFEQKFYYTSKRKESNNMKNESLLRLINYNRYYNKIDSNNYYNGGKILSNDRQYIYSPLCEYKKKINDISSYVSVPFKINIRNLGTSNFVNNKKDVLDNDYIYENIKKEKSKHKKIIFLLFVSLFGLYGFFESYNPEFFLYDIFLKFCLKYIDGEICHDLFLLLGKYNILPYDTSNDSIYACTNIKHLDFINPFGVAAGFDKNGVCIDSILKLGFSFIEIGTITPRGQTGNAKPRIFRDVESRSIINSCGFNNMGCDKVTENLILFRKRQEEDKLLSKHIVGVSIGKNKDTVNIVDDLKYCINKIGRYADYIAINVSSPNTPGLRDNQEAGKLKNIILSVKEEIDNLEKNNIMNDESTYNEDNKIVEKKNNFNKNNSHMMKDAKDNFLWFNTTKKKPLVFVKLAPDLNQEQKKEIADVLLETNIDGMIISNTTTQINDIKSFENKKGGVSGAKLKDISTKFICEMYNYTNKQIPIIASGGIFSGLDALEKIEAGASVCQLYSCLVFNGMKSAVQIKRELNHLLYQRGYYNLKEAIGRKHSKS
# [14] = growth modulation of vineyard yeast isolate – strain RM11-1a, OD600, basal, 24 h, primary screen (AID 1177);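 also: cultures grown under basal conditions with no added stressor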; details: S. cerevisiae RM11-1a growth, OD600, 24 h; higher = more signal, called active from +8 up or from −8 down
# [15] = growth of efflux-deficient E. coli DRC39 – strain DRC39, OD650, 24 h, E. coli filamentation inducers, primary screen (AID 1178);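 also: growth measured as culture turbidity by optical density at 650 nm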; details: E. coli DRC39 acrAB, higher = more signal, called active from +8 up or from −8 down
# [16] = growth of efflux-deficient E. coli DRC39 – strain DRC39, OD650, 48 h, E. coli filamentation inducers, primary screen (AID 1179);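 also: screen aims at cell division blockers that make cells filament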; details: E. coli DRC39 delta-acrAB growth, higher = more signal, called active from +8 up or from −8 down
# [17] = viability profiling in RPMI8226 myeloma cells – cell-based, resazurin fluorescence, basal, 24 h, PK04 Diversity Set, profiling panel (AID 1180); details: higher = more signal;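 also: RPMI8826 multiple myeloma cell line at 5000 cells per well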
# [18] = target: E3 ubiquitin-protein ligase XIAP (Homo sapiens) (UniProt P98170); test: small molecules binding XIAP protein – biophysical, small-molecule microarray, fluorescence 635 nm, primary screen (AID 1181); details: higher = more signal;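 also: score merges 667 nm emission and signal to noise over triplicate slides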
# E3 ubiquitin-protein ligase XIAP (Homo sapiens), sequence (P98170 whole entry, looked up, the tested form may be a part): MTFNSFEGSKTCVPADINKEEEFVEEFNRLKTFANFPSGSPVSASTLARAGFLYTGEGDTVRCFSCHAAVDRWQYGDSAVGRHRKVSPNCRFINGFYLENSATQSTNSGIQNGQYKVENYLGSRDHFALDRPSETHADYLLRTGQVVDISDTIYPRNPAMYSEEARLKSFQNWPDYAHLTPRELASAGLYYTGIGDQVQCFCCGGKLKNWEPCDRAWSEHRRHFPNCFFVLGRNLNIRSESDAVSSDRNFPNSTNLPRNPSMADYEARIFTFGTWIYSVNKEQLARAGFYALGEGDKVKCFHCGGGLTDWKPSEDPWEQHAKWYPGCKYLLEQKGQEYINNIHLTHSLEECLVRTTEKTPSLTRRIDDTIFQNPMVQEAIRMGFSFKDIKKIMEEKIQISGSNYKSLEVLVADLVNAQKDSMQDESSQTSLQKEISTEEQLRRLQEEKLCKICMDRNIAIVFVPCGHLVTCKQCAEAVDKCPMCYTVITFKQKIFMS
# [19] = tested on: XIP peptide (Xip251-270) binding; test: XIP fragment 251-270 binding compounds – biochemical, small-molecule microarray, fluorescence 635/667 nm, 0.1 µg/mL protein, primary screen (AID 1182); details: fluorescent protein binding, 635 nm, higher = more signal, called active from +8 up or from −8 down
# XIP peptide (Xip251-270) = test: compounds binding XIP fragment 251-270 – biochemical, small-molecule microarray, fluorescence 635/667 nm, 0.5 µg/mL protein, primary screen (AID 1183); details: fluorescence 635 nm, higher = more signal
SMILES,z-score [1],z-score [2],z-score [3],z-score [4],z-score [5],z-score [6],z-score [7],z-score [8],z-score [9],z-score [10],z-score [11],z-score [12],composite z-score [13],z-score [14],z-score [15],z-score [16],z-score [17],composite z-score [18],composite z-score [19],composite z-score (XIP peptide (Xip251-270))
CC(=O)OC(C/C=C\B1OC(C)(C)C(C)(C)O1)c1ccccc1 (stereo not given),0.554,0.467,0.345,0.0422,2.03,2.31 (inactive),-0.457,0.962,0.273 (inactive),0.518,-2.1 (inactive),1.14 (inactive),0.339 (inactive),-4.44 (inactive),1.5 (inactive),0.57 (inactive),0.157,-0.0256,-0.65 (inactive),-0.842
CC(C)(C)OC(=O)CC[C@@]1(C(=O)NCc2ccccc2)N=C(c2ccc(OCCCO)cc2)O[C@@H]1c1ccccc1CN=[N+]=[N-],2.98,-0.399,0.507,-1.04,2.13,0.179 (inactive),-1.12,0.236,0.392 (inactive),-0.169,-0.986 (inactive),0.725 (inactive),-0.182 (inactive),-0.496 (inactive),2.1 (inactive),0.824 (inactive),0.394,-0.227,1.42 (inactive),0.733
C=CCC(OC(C)=O)[C@@H]1[C@@H](N(Cc2cc3ccccc3o2)C(=O)c2ccc(-c3ccccc3)cc2)c2cc(OCCCO)ccc2N1C(=O)c1ccc(-c2ccccc2)cc1 (stereo not given in full),0.893,0.249,0.402,-0.777,3.06,0.604 (inactive),-0.557,0.511,1.15 (inactive),0.634,0.18 (inactive),1.28 (inactive),0.192 (inactive),0.975 (inactive),1.47 (inactive),1.07 (inactive),0.996,-0.102,-0.547 (inactive),-0.599
COCCOC(=O)N1C(=O)[C@@]2(c3cc(C#CC4(O)CCCCCC4)ccc31)[C@H](C(=O)NC[C@H](O)c1ccccc1)[C@H]1C(=O)O[C@H](c3ccccc3)[C@H](c3ccccc3)N1[C@@H]2c1ccccc1OCCO,1.76,-1.41,-3.26,-3.76,-1.3,0.951 (inactive),-0.939,-1.75,-0.0869 (inactive),-0.0252,1.26 (inactive),-1.35 (inactive),0.811 (inactive),3.05 (inactive),0.634 (inactive),1.05 (inactive),-1.93,-0.105,0.551 (inactive),0.751
COCCOC(=O)N1C(=O)[C@@]2(c3cc(C#CC4(O)CCCCCC4)ccc31)[C@H](c1ccc(O)cc1)N1[C@H](c3ccccc3)[C@H](c3ccccc3)OC(=O)[C@H]1[C@@H]2C(N)=O,1.46,0.638,-2.22,-4.23,-1.6,-0.385 (inactive),-0.735,0.246,0.928 (inactive),0.228,-1.38 (inactive),0.951 (inactive),0.194 (inactive),-0.95 (inactive),0.158 (inactive),0.155 (inactive),0.778,0.166,1.84 (inactive),0.821
CC(C)C[C@@H]1NC(=O)[C@H]2C[C@@H](C(=O)NCCCC[N+](C)(C)C)[C@@H](c3cccc(OCCO)c3)N2C1=O,0.753,-0.131,0.0808,-0.583,1.22,1.37 (inactive),-0.173,0.0969,-0.474 (inactive),0.417,-0.553 (inactive),0.932 (inactive),-30.9 (active),-0.915 (inactive),0.709 (inactive),0.569 (inactive),0.33,-0.0476,1.85 (inactive),0.705
C=CCC1(CC=C)C[C@H]2CO[C@H](c3ccc(OC)cc3)N2C1=O,0.683,-0.88,0.347,0.0778,0.872,0.773 (inactive),-0.245,0.278,0.771 (inactive),1.01,-4.05 (inactive),-1.19 (inactive),0.621 (inactive),-0.169 (inactive),1.51 (inactive),1.03 (inactive),0.765,-0.323,0.842 (inactive),0.739
Cc1ccc(S[C@]2(C(=O)NCCN3CCOCC3)CC(=O)N(Cc3cc(C(F)(F)F)cc(C(F)(F)F)c3)[C@@H]2c2ccc(CO)cc2)cc1,0.947,-0.0671,1.15,0.603,1.18,0.784 (inactive),-0.0854,0.685,3.33 (inactive),1.08,-1.76 (inactive),0.828 (inactive),-0.911 (inactive),-2.54 (inactive),1.01 (inactive),1.45 (inactive),0.672,0.0808,-0.316 (inactive),0.0326
